Experimental data reported in PubChem BioAssay (NCI).
About 79,000 compounds went through this panel and 15% of them were active in at least one assay; those are over-represented in the sample as a whole. Activity calls are given as the source filed them. Rule as the data show it: active = growth inhibition above about 70%; inactive = the rest.

assay: NCI Yeast Anticancer Drug Screen. Data for the bub3 strain (AID 167); settings: S. cerevisiae bub3 mutant strain, at 50.0 µM, active compounds read high
Procedure: Growth inhibition of yeast strains with defined genetic alterations is measured as a screen for potential anti-cancer activity. Selected strains with alterations in DNA damage repair or cell cycle control were exposed to compounds and growth inhibition was measured relative to vehicle treated controls. The strain used in this assay is bub3

Compound | growth inhibition
CC1(C)CCCC(OC(=O)c2ccc([N+](=O)[O-])cc2)C1 (stereo not given) | 7.5% (inactive)
c1ccc(CCn2c(-c3ccccn3)nc3ccccc32)nc1 | 15.5% (inactive)
O=C(CCN1CCCCC1)c1cc2cc([N+](=O)[O-])ccc2oc1=O | 47% (inactive)
O=C1/C(=C/c2ccc(Cl)cc2)CCC1CNc1ccc(Cl)cc1 (stereo not given) | -16.2% (inactive)
CC1C(c2ccccc2)NC(c2ccccc2)C(C)C1(O)c1ccccc1 (stereo not given) | 11.1% (inactive)
COC(CNc1nc2c(s1)c1c(O)c3c(O)c(C)c4c(c32)C(=O)C(C)(O/C=C\C(OC)C(C)C(OC(C)=O)C(C)C(O)C(C)C(O)C(C)/C=C/C=C(/C)C(=O)N1)O4)OC (stereo not given) | -15.6% (inactive)
COC(=O)C1OC2(CCCC3CC32)O[C@H]1C(=O)OC (stereo not given in full) | -13.8% (inactive)
CC1(c2cccc(N)c2)OCCO1 | 12.7% (inactive)
N#CC(OC(=O)c1ccccc1)C(OC(=O)c1ccccc1)C(COC(=O)c1ccccc1)OC(=O)c1ccccc1 (stereo not given) | -10.5% (inactive)
C=C(C)c1ccccc1S(=O)(=O)c1ccccc1C(C)(C)O | 36.5% (inactive)
Cc1ccccc1N1CCN(CC(O)Cc2ccccc2)CC1 (stereo not given) | 15.1% (inactive)
CCCCCCCCCCCCCCCCCC(=O)OCC(COC1OC(CS(=O)(=O)O)C(O)C(O)C1O)OC(=O)CCCCCCCCCCCCCCCCC (stereo not given) | -1.95% (inactive)
CCOC(=O)CC(c1ccc2c(c1)OCO2)c1cc(OC)c(OC)c(OC)c1 (stereo not given) | 29.1% (inactive)
CCOC(=O)COc1cc2c(cc1C(C)c1cc(OC)c(OC)c(OC)c1)OCO2 (stereo not given) | 34% (inactive)
Cc1ccc(S)c(C(O)(C(F)(F)F)C(F)(F)F)c1 | 8.3% (inactive)
c1ccc(CC2(Cc3ccccc3)SCCS2)cc1 | -0.6% (inactive)
O=C1C2C3CC4C5CC(C1C53)C42 (stereo not given) | -5.4% (inactive)
CCOC(=O)CNC(=O)C(CSSCC(NC(=O)OCc1ccccc1)C(=O)OC)NC(=O)C(NC(=O)OCc1ccccc1)C(C)C (stereo not given) | -11.7% (inactive)
CC(C)=CCC/C(C)=C/CNc1ncnc2c1ncn2C1OC(CO)C(O)C1O (stereo not given) | 12.9% (inactive)
S=C(NCN1CCNCC1)C(=S)NCN1CCNCC1 | -4.05% (inactive)

Compound | growth inhibition
O=[N+]([O-])c1ccc2c(c1)Cc1cc(N(CBr)CBr)ccc1-2 | -7.55% (inactive)
CC(=O)/C(=C\c1ccccc1F)C(=O)CCN(C)C | 13.6% (inactive)
CC(CCl)NC(=O)Nc1cccc2c1CCCC2 (stereo not given) | -2.6% (inactive)
C=CCc1cccc(C2N(Cc3ccc(OC)cc3OC)CCCN2Cc2ccc(OC)cc2OC)c1O | -2.05% (inactive)
O=C(c1ccccc1)C(Br)C(Br)c1ccc([N+](=O)[O-])cc1 (stereo not given) | -1.9% (inactive)
CCCCOB(OCCCC)OCCCC | -1.65% (inactive)
COc1ccc(NC(C)=O)cc1[N+](=O)[O-] | -18.3% (inactive)
CCCCOC(=O)c1ccccc1 | -1.4% (inactive)
O=C(Nc1cccc(Cl)c1Cl)c1cc(/C=C/c2ccc([N+](=O)[O-])cc2)on1 | -8.25% (inactive)
CC(C)=C1C(=O)N(C)C(=O)C1C(N)=O (stereo not given) | 2.85% (inactive)
CCOC(=O)c1cnc(N)nc1N | -8.3% (inactive)
Nc1nc2ncc(=O)[nH]c2c(=O)[nH]1 | 20.3% (inactive)
COc1cc2c(c(OC)c1OC)-c1ccc(S(C)(=O)=O)c(=O)cc1[C@@H](NC(C)=O)CC2 | -35% (inactive)
CC(C)(C)c1ccc(C(=O)NCSCC(NC(=O)CCC(N)C(=O)O)C(=O)NCC(=O)O)cc1 (stereo not given) | 0.85% (inactive)
COc1ccc(C2=NN(C(C)=O)C(c3cc(OC)c(OC)cc3N)S2)cc1OC (stereo not given) (tested in a mixture with another compound) | 12.9% (inactive)
O=C(c1ccc(Br)cc1)C(C(c1ccccc1)N1CCOCC1)N1CCOCC1 (stereo not given) | -20.6% (inactive)
CC(O)c1ccccc1Br (stereo not given) | -36.5% (inactive)
CN1C2CCC1C1N=NN(c3cc(C(F)(F)F)cc(C(F)(F)F)c3)C1(N1CCOCC1)C2 (stereo not given) | -11.9% (inactive)
O=C1C(O)=C(c2ccccc2)C12CSC1(CS2)C(=O)C(O)=C1c1ccccc1 (stereo not given) | 6.05% (inactive)
COC(=O)C1(CCCCCBr)CCCCCCCCCCC1=O (stereo not given) | -25% (inactive)
